The list is not random: actives were taken first. Their share in the collection is about 6.7%.
T cruzi growth-1 = T. cruzi intracellular proliferation inhibitors, primary screen, cell-based, beta-gal Tulahuen parasites, NIH3T3 host, luminescence; T. cruzi beta-gal in NIH3T3, GalScreen luminescence, 90 h; inhibition, % at 8.34 µM; 77,000 compounds, 5.9% hits;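 active = mean inhibition above about 93%, with at least 55% of replicates each passing it, limit read from the data, passing the limit was not always enough; inconclusive = only one of those two conditions holds; inactive = neither condition holds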
Pf Dd2 inh = P. falciparum Dd2 growth inhibitors, primary screen, SYBR Green fluorescence, single dose replicates; 72 h; active compounds read low; activity change, % at 10 µM; 94,000 compounds, 2.3% hits; in the data active = activity change below about -80%; inconclusive = no clear call, values can overlap the other calls
C diff HTS = C. difficile growth inhibitors, primary screen, HTS; 86,000 compounds, 0.25% hits; Clostridium difficile clinical isolate growth, OD600, 24 h; active compounds read low; growth activity, negative = inhibition, % at 16 µg/mL (by protocol); AID 1259249, 2017;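 active = mean growth activity at or below -80% and every replicate also at or below -80%; inconclusive = mean at or below -80% but some replicate above -80%; inactive = mean growth activity above -80%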
T cruzi growth-2 = T. cruzi intracellular proliferation inhibitors, confirmation, cell-based, NIH3T3 host, beta-gal parasite, luminescence, cherry-pick | shares compounds with T cruzi growth-1 | T. cruzi beta-gal in NIH3T3, GalScreen luminescence, 90 h | inhibition, % at 8.35 µM | 5,600 compounds, 72% hits;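 active = mean replicate inhibition above about 95% and at least 55% of replicates individually reaching it, limit read from the data; inconclusive = only one of the two criteria is met; inactive = neither criterion is met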
T cruzi growth-3 = inhibitors of intracellular T. cruzi replication, confirmation, NIH3T3 host cells, beta-gal parasites, cherry-pick, set 2; 5,600 compounds, 21% hits; inhibition, % at 2.09 µM; AID 651740, 2012; shares compounds with T cruzi growth-1; T. cruzi beta-gal in NIH3T3, GalScreen luminescence, 90 h;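 active = mean inhibition above about 95%, with at least 55% of replicates also reaching it, limit read from the data; inconclusive = meets just one of the two conditions; inactive = meets neither condition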
3T3 cytotox = cytotoxicity in mouse NIH/3T3 fibroblasts, confirmation, cytotoxicity control for T. cruzi proliferation inhibitor project, cell-based, cherry-pick, single point. shares compounds with T cruzi growth-1. NIH/3T3 viability, CellTiter-Glo ATP luminescence, 90 h. cytotoxicity (signal decrease), % at 8.35 µM. 5,600 compounds, 14% hits. AID 651742, 2012;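 active = mean signal decrease across replicates above about 35% based on untreated-well scatter, with enough replicates individually passing, limit read from the data; inconclusive = no rule stated though some were filed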
3T3 cytotox 2 = NIH/3T3 fibroblast cytotoxicity, confirmation, cytotoxicity control, cell-based, cherry-pick, single point, set 2; 5,600 compounds, 56% hits; inhibition, % at 24.9 µM; NIH/3T3 viability, CellTiter-Glo ATP luminescence, 90 h; AID 651744, 2012; shares compounds with T cruzi growth-1;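 active = mean loss of cell viability signal at or above a set limit, and enough replicates individually reaching it; inconclusive = meets only the mean limit or only the replicate share; inactive = meets neither condition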
Of the large screens only hits and unclear results are named; the others gave an inactive call (follow-up assays come after a bar, where shown).

Cc1ccc(-c2cnc3c(c2)C(=O)N([C@@H](C)CO)C[C@@H](C)[C@H](CN(C)CC2CCCCC2)O3)cc1	T cruzi growth-1 110 | T cruzi growth-2 95 | T cruzi growth-3 inactive | 3T3 cytotox inactive | 3T3 cytotox 2 104
O=C(C[C@@H]1CC[C@H]2[C@@H](COC[C@H](O)CN2S(=O)(=O)c2ccc(F)cc2)O1)N[C@@H]1CCN(Cc2ccccc2)C1	none
COc1ccccc1NC(=O)N1CCCCN2[C@H](C1)[C@H](c1ccc(C#CC3CC3)cc1)[C@@H]2CO	T cruzi growth-1 100.2 | T cruzi growth-2 105.2 | T cruzi growth-3 inactive | 3T3 cytotox inactive | 3T3 cytotox 2 30.2
COc1ccccc1C#Cc1cnc2c(c1)C(=O)N([C@H](C)CO)C[C@@H](C)[C@H](CN(C)C(=O)CC1CC1)O2	T cruzi growth-1 108 | T cruzi growth-2 102 | T cruzi growth-3 inactive | 3T3 cytotox inactive | 3T3 cytotox 2 39
CCS(=O)(=O)N1CCCCN2[C@H](C1)[C@H](c1ccc(-c3ccc(C#N)cc3)cc1)[C@@H]2CO	none
CN(C)CC#Cc1cccc(-c2nc(C(=O)NCCCN3CCOCC3)cc3c2[C@H](CCO)N(S(=O)C(C)(C)C)C3)c1 (some centres undefined)	T cruzi growth-1 104.8 (no result: Pf Dd2 inh, C diff HTS) | T cruzi growth-2 inactive | T cruzi growth-3 inactive | 3T3 cytotox inactive | 3T3 cytotox 2 inactive
C[C@H]1CN([C@@H](C)CO)C(=O)c2cc(C3=CCCCC3)cnc2O[C@H]1CN(C)C(=O)Nc1ccc(F)cc1	none
COCC#Cc1ccc2c(c1)O[C@@H](CN(C)Cc1ccccc1F)[C@H](C)CN([C@@H](C)CO)S2(=O)=O	none
Cn1cnc(S(=O)(=O)N[C@@H]2C=C[C@H](CC(=O)N3CCN(c4ccccc4)CC3)O[C@@H]2CO)c1	none (no result: T cruzi growth-1)
Cc1noc(C)c1S(=O)(=O)Nc1ccc2c(c1)C(=O)N([C@@H](C)CO)C[C@H](C)[C@@H](CN(C)S(=O)(=O)c1c(C)noc1C)OCCCC[C@H](C)O2	none
CCCN(C)C[C@H]1OCCCC[C@@H](C)Oc2ccc(NC(=O)C3CCCCC3)cc2C(=O)N([C@H](C)CO)C[C@@H]1C	none
COc1ccc(NC(=O)N(C)C[C@H]2OCc3cn(nn3)CCCC(=O)N([C@H](C)CO)C[C@H]2C)cc1	none
CC(C)CC#Cc1ccc2c(c1)O[C@H](CN(C)Cc1ccc(F)cc1)[C@H](C)CN([C@@H](C)CO)S2(=O)=O	none
Cc1noc(C)c1S(=O)(=O)N(C)C[C@@H]1OCCCC[C@H](C)Oc2ccc(NC(=O)Nc3cccc4ccccc34)cc2C(=O)N([C@H](C)CO)C[C@H]1C	none
C[C@@H]1CCCCO[C@@H](CN(C)S(=O)(=O)c2ccccc2)[C@H](C)CN([C@@H](C)CO)C(=O)c2cc(NC(=O)c3ccccc3)ccc2O1	none (no result: C diff HTS)
C[C@H]1CN([C@@H](C)CO)C(=O)c2cccc(NS(=O)(=O)c3cccs3)c2O[C@H]1CN(C)C(=O)NC1CCCCC1	none (no result: C diff HTS)
CCN(C[C@@H]1N[C@H](CO)[C@H]1c1ccc(C2=CCCC2)cc1)C(=O)c1ccncc1	none
C[C@H](CO)N1C[C@H](C)[C@H](CN(C)Cc2ccc(Cl)c(Cl)c2)Oc2c(NC(=O)Nc3ccc(C(F)(F)F)cc3)cccc2C1=O	T cruzi growth-1 128 | T cruzi growth-2 105 | T cruzi growth-3 101 | 3T3 cytotox inactive | 3T3 cytotox 2 98
C[C@H]1CN([C@@H](C)CO)S(=O)(=O)c2ccc(C#CC3CCCC3)cc2O[C@@H]1CN(C)Cc1cccnc1	T cruzi growth-1 97.9 | T cruzi growth-2 100.9 | T cruzi growth-3 110.8 | 3T3 cytotox inactive | 3T3 cytotox 2 105.4
COc1ccc(S(=O)(=O)N(C)C[C@@H]2Oc3c(NC(=O)c4ccc(-c5nccs5)cc4)cccc3C(=O)N([C@H](C)CO)C[C@H]2C)cc1	none
C[C@@H]1CN([C@@H](C)CO)C(=O)Cc2cc(NC(=O)CCCCCC(=O)Nc3ccccc3N)ccc2O[C@H]1CN(C)Cc1ccc2c(c1)OCO2	none (no result: T cruzi growth-1)
CCCN(C)C[C@H]1Oc2cc(C#CC3CCCC3)ccc2S(=O)(=O)N([C@@H](C)CO)C[C@H]1C	none
O=C(c1cccnc1)N1CC2(C1)[C@@H](c1ccccc1)[C@@H](CO)N2Cc1ccncc1	none (no result: T cruzi growth-1)
C[C@@H]1CN([C@@H](C)CO)C(=O)c2cc(C3=CCCC3)cnc2O[C@H]1CN(C)Cc1ccccc1	none
COc1ccc2c3c([nH]c2c1)[C@@H](CO)N(C(=O)Nc1c(C)noc1C)CC31CN(CC2CC2)C1	none (no result: T cruzi growth-1)
O=C(CC1CC1)Nc1ccc2c(c1)[C@H]1C[C@H](CC(=O)N3CCOCC3)O[C@H](CO)[C@H]1O2	none
CO[C@H]1CN(C)C(=O)c2ccc(NC(=O)c3nc4ccccc4s3)cc2OC[C@H](C)NC[C@@H]1C	none (no result: C diff HTS)
COc1ccccc1NC(=O)N[C@@H]1CC[C@H](CCn2cc(C3(O)CCCC3)nn2)O[C@@H]1CO	T cruzi growth-1 109 (no result: C diff HTS) | T cruzi growth-2 inactive | T cruzi growth-3 inactive | 3T3 cytotox inactive | 3T3 cytotox 2 inactive
COc1ccccc1C#Cc1ccc([C@@H]2[C@@H](C#N)N(C(=O)C3CC3)[C@@H]2CO)cc1	none
C[C@H](NC(=O)[C@H]1[C@H](CO)[C@H]2Cn3c(cccc3=O)[C@@H]1N2C(=O)C1CC1)c1ccccc1	T cruzi growth-1 100.9 | T cruzi growth-2 inactive | T cruzi growth-3 inactive | 3T3 cytotox inactive | 3T3 cytotox 2 inactive
CCCNC(=O)N(C)C[C@H]1[C@H](c2ccccc2)[C@@H](CO)N1C(=O)c1ccccc1	none
C[C@H](CO)N1C[C@H](C)[C@@H](CN(C)S(=O)(=O)c2ccccc2)OCCCC[C@H](C)Oc2ccc(NC(=O)Nc3ccc(F)cc3)cc2C1=O	T cruzi growth-1 109 | T cruzi growth-2 106 | T cruzi growth-3 inactive | 3T3 cytotox inactive | 3T3 cytotox 2 inactive
CC(C)C#Cc1ccc2c(c1)O[C@@H](CN(C)Cc1ccccn1)[C@@H](C)CN([C@@H](C)CO)S2(=O)=O	none
CCCC#Cc1ccc2c(c1)O[C@@H](CN(C)C(=O)c1ccccc1)[C@@H](C)CN([C@H](C)CO)S2(=O)=O	none
C[C@H]1CCCCO[C@@H](CN(C)S(=O)(=O)c2cccs2)[C@@H](C)CN([C@@H](C)CO)C(=O)c2cc(NS(=O)(=O)c3cn(C)cn3)ccc2O1	none (no result: T cruzi growth-1)
C[C@@H]1CCCCO[C@@H](CN(C)Cc2ccccc2)[C@H](C)CN([C@@H](C)CO)C(=O)c2cc(NC(=O)Nc3cccc4ccccc34)ccc2O1	T cruzi growth-1 107 | T cruzi growth-2 103 | T cruzi growth-3 104 | 3T3 cytotox inactive | 3T3 cytotox 2 106

High-throughput results deposited in PubChem BioAssay by Broad Institute.
